# Measured values taken from PubChem BioAssay (Tox21).
# Several values for one entry are separate records, joined by “and”; a condition that tells them apart may be missing. Equal entries are not always repeated. Records with an inconclusive call do not appear. Where a call stands in place of a potency, no number is given. Some compounds were tested as several samples or in several runs, with calls that do not always agree. Activity calls are given as the source filed them. Unless noted, calls come from the whole dose curve; as a rule, active = well fitted curve in the direction sought with a large enough effect in the repeat runs; inconclusive = weak or mixed curves; inactive = no such curve, though single readings can be large; an effect the other way counts as inactive or inconclusive.
# How the values were obtained:
# [1] = qHTS assay to identify small molecule antagonists of the thyroid receptor (TR) signaling pathway - cell viability counter screen (AID 743064); note: nearly all actives have a fitted effect of over 50% in size; note: potency is the fitted concentration of half-maximal effect
# How it was run: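 Viability of T3-stimulated (1 nM final) GH3.TRE-Luc cells is measured by CellTiter-Fluor fluorescence after 23.5 h compound exposure at 37 °C plus 30 min reagent incubation.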
# [2] = qHTS assay to identify small molecule antagonists of the thyroid receptor (TR) signaling pathway (AID 743065); note: nearly all actives have a fitted effect of over 55% in size; note: potency is the fitted concentration of half-maximal effect
# How it was run: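 Antagonism measured as loss of luciferase signal in GH3 cells stably carrying a TRE-luciferase reporter, co-treated with compound and T3 (1 nM final) for 23.5 h at 37 C. Viability was read in the same well by CellTiter-Fluor.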
# [3] = system: thyroid hormone receptor (rat, GH3 cells); assay: qHTS assay to identify small molecule agonists of the thyroid receptor (TR) signaling pathway (AID 743066; calls by dose curve; note: potency is the fitted concentration of half-maximal effect)
# [4] = qHTS assay to identify small molecule antagonists of the estrogen receptor alpha (ER-alpha) signaling pathway - cell viability counter screen (AID 743074; calls by dose curve;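 note: HEK293 cells carrying ER-alpha-UAS-bla reporter stimulated with 17beta-estradiol; nearly all actives have a fitted effect of over 45% in size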)
# [5] = qHTS assay to identify small molecule antagonists of the estrogen receptor alpha (ER-alpha) signaling pathway using the BG1 cell line - cell viability counter screen (AID 743081);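 note: compound given together with 17beta-estradiol as the ER stimulus; nearly all actives have a fitted effect of over 45% in size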; note: potency is the fitted concentration of half-maximal effect
# Aromatase (Homo sapiens) = Aromatase (Homo sapiens) (UniProt P11511); assay: qHTS assay to identify aromatase inhibitors (AID 743083); note: series mostly up to about 70 µM; nearly all actives have a fitted effect of over 55% in size
# Chain of Aromatase (Homo sapiens) (P11511 whole entry, looked up): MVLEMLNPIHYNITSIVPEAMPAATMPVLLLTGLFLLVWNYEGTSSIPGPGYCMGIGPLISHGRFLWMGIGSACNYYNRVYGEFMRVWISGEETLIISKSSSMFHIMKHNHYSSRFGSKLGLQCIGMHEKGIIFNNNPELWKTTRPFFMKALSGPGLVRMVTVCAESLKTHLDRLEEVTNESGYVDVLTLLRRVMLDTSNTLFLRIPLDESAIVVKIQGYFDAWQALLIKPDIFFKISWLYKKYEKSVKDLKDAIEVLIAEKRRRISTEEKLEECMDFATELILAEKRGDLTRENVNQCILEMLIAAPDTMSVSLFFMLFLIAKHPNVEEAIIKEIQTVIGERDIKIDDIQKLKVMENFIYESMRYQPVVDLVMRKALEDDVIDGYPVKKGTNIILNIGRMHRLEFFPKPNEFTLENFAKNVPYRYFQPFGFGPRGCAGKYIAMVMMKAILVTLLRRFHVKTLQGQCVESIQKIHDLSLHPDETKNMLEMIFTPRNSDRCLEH
# [6] = qHTS assay to identify aromatase inhibitors - cell viability counter screen (AID 743084);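 note: cells stimulated with testosterone during compound exposure; nearly all actives have a fitted effect of over 55% in size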; note: potency is the fitted concentration of half-maximal effect
# [7] = molecular target: Aryl hydrocarbon receptor (Homo sapiens) (UniProt P35869); assay: qHTS assay to identify small molecule that activate the aryl hydrocarbon receptor (AhR) signaling pathway (AID 743085); note: nearly all actives have a fitted effect of over 15% in size; note: potency is the fitted concentration of half-maximal effect;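 for activation: HG2L7.5c1 human HepG2 liver cells with stably integrated DRE-driven firefly reporter; series mostly up to about 70 µM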
# Chain of Aryl hydrocarbon receptor (Homo sapiens) (P35869 whole entry, looked up): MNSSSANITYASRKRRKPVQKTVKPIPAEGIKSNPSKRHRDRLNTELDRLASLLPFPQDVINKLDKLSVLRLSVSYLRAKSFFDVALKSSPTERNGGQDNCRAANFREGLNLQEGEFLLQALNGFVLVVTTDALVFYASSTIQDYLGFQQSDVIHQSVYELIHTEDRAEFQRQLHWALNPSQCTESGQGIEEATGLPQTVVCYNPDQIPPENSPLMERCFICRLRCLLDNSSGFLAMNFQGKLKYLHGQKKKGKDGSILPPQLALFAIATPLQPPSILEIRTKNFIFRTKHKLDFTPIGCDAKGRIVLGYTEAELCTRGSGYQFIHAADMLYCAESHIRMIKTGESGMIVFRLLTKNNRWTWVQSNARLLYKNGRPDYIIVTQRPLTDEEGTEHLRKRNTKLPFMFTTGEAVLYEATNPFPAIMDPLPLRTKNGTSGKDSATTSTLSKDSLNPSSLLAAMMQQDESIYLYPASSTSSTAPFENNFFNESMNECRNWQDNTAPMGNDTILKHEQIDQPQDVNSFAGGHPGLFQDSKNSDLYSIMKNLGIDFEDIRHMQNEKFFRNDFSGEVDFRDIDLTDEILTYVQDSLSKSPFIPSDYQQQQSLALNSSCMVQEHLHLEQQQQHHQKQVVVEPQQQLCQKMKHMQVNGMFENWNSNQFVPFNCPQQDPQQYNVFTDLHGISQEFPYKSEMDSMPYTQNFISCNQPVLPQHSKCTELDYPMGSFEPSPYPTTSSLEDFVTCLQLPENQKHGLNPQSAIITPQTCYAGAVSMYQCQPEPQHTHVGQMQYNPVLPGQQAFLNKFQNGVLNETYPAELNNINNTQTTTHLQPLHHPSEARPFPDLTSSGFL
# How it was run: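 A multiplexed format paired cell viability (CellTiter-Fluor fluorescence) with AhR-dependent luciferase output (ONE-Glo luminescence) in the same wells of HepG2 DRE-luc cells after 24 h compound exposure at 37C.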
# [8] = qHTS assay to identify small molecule that activate the aryl hydrocarbon receptor (AhR) signaling pathway - cell viability counter screen (AID 743086);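 note: HepG2 liver cells carrying the AhR DRE luciferase reporter; series mostly up to about 70 µM; nearly all actives have a fitted effect of over 45% in size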
# How it was run: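 Cytotoxicity counter screen: CellTiter-Fluor signal (30 min, 37 C) in 4000 HepG2 cells/well carrying the DRE-luciferase reporter, following 24 h compound exposure at 37 C.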
# [9] = molecular target: Peroxisome proliferator-activated receptor gamma (Homo sapiens) (UniProt P37231); assay: qHTS assay to identify small molecule agonists of the peroxisome proliferator-activated receptor gamma (PPARg) signaling pathway (AID 743094; active = well fitted activation curve with a large enough effect in the signal ratio in the repeat runs, not every such curve was filed as active; the % refers to the signal ratio)
# Chain of Peroxisome proliferator-activated receptor gamma (Homo sapiens) (P37231 whole entry, looked up): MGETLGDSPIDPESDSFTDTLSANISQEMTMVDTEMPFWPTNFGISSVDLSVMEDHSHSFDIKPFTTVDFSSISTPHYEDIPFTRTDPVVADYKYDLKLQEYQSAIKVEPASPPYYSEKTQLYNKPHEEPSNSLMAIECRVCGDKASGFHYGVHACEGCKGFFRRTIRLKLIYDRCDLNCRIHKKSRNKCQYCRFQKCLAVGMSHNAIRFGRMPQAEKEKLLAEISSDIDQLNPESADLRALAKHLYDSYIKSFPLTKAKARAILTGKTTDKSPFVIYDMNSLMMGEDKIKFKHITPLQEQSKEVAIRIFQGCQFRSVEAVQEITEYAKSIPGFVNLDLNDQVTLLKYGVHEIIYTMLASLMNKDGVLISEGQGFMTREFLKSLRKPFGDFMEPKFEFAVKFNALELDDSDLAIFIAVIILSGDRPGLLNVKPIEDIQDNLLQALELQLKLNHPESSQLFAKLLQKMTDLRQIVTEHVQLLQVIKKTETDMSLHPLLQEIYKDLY
# How it was run: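 Agonism was assessed in a beta-lactamase reporter system, HEK293H cells with a stably integrated UAS-bla construct under PPARg control; the 17 h treatment at 37C preceded a 1 h room-temperature FRET substrate read.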
# [10] = molecular target: Peroxisome proliferator-activated receptor gamma (Homo sapiens) (UniProt P37231); assay: qHTS assay to identify small molecule antagonists of the peroxisome proliferator-activated receptor gamma (PPARg) signaling pathway (AID 743191; calls by dose curve; note: series mostly up to about 63 µM; nearly all actives have a fitted effect of over 30% in size)
# How it was run: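 Beta-lactamase reporter under UAS control in HEK293H PPARg-bla cells; compound treatment 17 h at 37C. Read-out: fluorescence intensity after 1 h room-temperature incubation with LiveBLAzer B/G FRET substrate.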
# [11] = qHTS assay to identify small molecule antagonists of the peroxisome proliferator-activated receptor gamma (PPARg) signaling pathway - cell viability counter screen (AID 743194); note: nearly all actives have a fitted effect of over 55% in size
# How it was run: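 Viability was measured as CellTiter-Glo luminescence in GeneBLAzer PPARg UAS-bla HEK293H cells. These cells had been exposed 17 h at 37 C to compounds together with rosiglitazone at 50 nM final, with the beta-lactamase readout taken in the same wells.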
# [12] = qHTS assay for small molecule agonists of the antioxidant response element (ARE) signaling pathway - cell viability counter screen (AID 743203; calls by dose curve; note: nearly all actives have a fitted effect of over 55% in size)
# How it was run: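 ATP content via CellTiter-Glo luminescence served as the viability measure. Cells: ARE-bla HepG2, 2,000 per well. Exposure: 16 hrs, 37C/5% CO2.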
# [13] = qHTS assay for small molecule activators of the heat shock response signaling pathway - cell viability counter screen (AID 743209); note: nearly all actives have a fitted effect of over 50% in size
# How it was run: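 Compounds dissolved in DMSO were added to overnight-plated HSE-bla HeLa cells and left 5 h at 37 C. Cell viability was quantified by luminescence using CellTiter-Glo.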
# [14] = qHTS assay for small molecule activators of the heat shock response signaling pathway (AID 743210; active = well fitted activation curve with a large enough effect in the signal ratio in the repeat runs, with a control signal flat, not every such curve was filed as active; the % refers to the signal ratio; note: series mostly up to about 63 µM)
# How it was run: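 Compound exposure lasted 5 h at 37 C in HeLa cells carrying a heat-shock-element-driven beta-lactamase reporter. Read-out: fluorescence intensity after 2.5 h room-temperature loading with LiveBLAzer B/G FRET substrate.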
# [15] = molecular target: Estrogen receptor (Homo sapiens) (UniProt P03372); assay: qHTS assay to identify small molecule agonists of the estrogen receptor alpha (ER-alpha) signaling pathway (AID 743075; calls by dose curve;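 note: HEK293 GripTite cells with ER-alpha and UAS-driven beta-lactamase reporter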)
# Chain of Estrogen receptor (Homo sapiens) (P03372 whole entry, looked up): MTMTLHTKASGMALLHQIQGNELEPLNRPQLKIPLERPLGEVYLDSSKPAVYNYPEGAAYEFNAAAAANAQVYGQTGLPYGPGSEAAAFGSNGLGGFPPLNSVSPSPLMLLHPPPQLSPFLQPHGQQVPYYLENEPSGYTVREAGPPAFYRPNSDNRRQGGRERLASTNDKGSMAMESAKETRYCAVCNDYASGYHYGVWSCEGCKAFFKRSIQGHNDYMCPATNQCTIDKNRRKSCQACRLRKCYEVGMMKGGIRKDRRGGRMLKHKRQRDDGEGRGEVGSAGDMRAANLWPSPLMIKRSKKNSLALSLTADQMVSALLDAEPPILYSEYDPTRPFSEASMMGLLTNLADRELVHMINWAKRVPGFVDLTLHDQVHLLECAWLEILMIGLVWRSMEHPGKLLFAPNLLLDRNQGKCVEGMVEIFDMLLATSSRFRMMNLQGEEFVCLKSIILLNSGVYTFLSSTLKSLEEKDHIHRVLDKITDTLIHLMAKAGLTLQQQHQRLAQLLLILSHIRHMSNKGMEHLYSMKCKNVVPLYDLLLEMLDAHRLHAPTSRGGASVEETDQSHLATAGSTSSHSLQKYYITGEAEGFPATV
# [16] = molecular target: Estrogen receptor (Homo sapiens) (UniProt P03372); assay: qHTS assay to identify small molecule agonists of the estrogen receptor alpha (ER-alpha) signaling pathway using the BG1 cell line (AID 743079); note: nearly all actives have a fitted effect of over 20% in size; note: potency is the fitted concentration of half-maximal effect
# [17] = qHTS assay to identify small molecule antagonists of the estrogen receptor alpha (ER-alpha) signaling pathway using the BG1 cell line (AID 743080; calls by dose curve;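 note: BG1 cells stimulated with 17beta-estradiol alongside compound; series mostly up to about 70 µM; nearly all actives have a fitted effect of over 25% in size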)
# How it was run: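 Quantitative HTS on the Tox21 10K library: BG1 cells with endogenous ER-alpha and ERE-luciferase reporter, 17beta-estradiol stimulation, 21.5 h compound exposure, luminescence endpoint with parallel fluorescence cytotoxicity counter-read.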
# [18] = qHTS assay for small molecule agonists of the antioxidant response element (ARE) signaling pathway (AID 743202; active = well fitted activation curve with a large enough effect in the signal ratio in the repeat runs, not every such curve was filed as active; the % refers to the signal ratio; note: potency is the fitted concentration of half-maximal effect)
# How it was run: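 After 16 hours of compound treatment at 37 C, HepG2 cells with a stably integrated ARE-driven beta-lactamase reporter were loaded 2 hours at room temperature with LiveBLAzer B/G FRET substrate and fluorescence intensity measured.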
# [19] = molecular target: Estrogen receptor (Homo sapiens) (UniProt P03372); assay: qHTS assay to identify small molecule antagonists of the estrogen receptor alpha (ER-alpha) signaling pathway (AID 743069; active = well fitted curve in the direction sought with a large enough effect in the signal ratio in the repeat runs, not every such curve was filed as active; the % refers to the signal ratio; note: potency is the fitted concentration of half-maximal effect)
# How it was run: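 Antagonist mode: compounds in DMSO were co-added with 17beta-estradiol to ER-alpha-bla HEK293 cells (2% charcoal-stripped serum) and left 18 h at 37C. Reporter inhibition was measured as FRET fluorescence after 2 h LiveBLAzer substrate at room temperature.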
Compound,Potency [1],Potency [2],Potency [3],outcome [4],Potency [5],Potency (Aromatase (Homo sapiens)),Potency [6],Potency [7],outcome [8],outcome [9],outcome [10],outcome [11],outcome [12],outcome [13],Potency [14],Potency [15],Potency [16],Potency [17],Potency [18],Potency [19]
O=c1[nH]c(=O)n([C@H]2CCCO2)cc1F,inactive,inactive,inactive,inactive,inactive,inactive,inactive,inactive,inactive,inactive,inactive,inactive,inactive,inactive,inactive,–,–,–,–,–
Cc1occc(=O)c1O,inactive,inactive,inactive and 50.9 µM (active),inactive,inactive,inactive,inactive,inactive,inactive,inactive,inactive,inactive,inactive,inactive,inactive,–,–,–,–,–
CCN(CC)c1ccc(C(=O)c2ccccc2C(=O)O)c(O)c1,inactive,inactive,inactive,inactive,inactive,inactive,inactive,inactive,inactive,–,–,inactive,inactive,inactive,inactive,inactive,17.3 µM (active) and 43.3 µM (active),–,–,–
C/C=C1/CC2C=CC1C2 (centres undefined),inactive,inactive,inactive,inactive,inactive,inactive,inactive,inactive,inactive,inactive,–,inactive,inactive,inactive,inactive,inactive,inactive,inactive,inactive,–
O=c1[nH]c(=O)n([C@H]2C[C@H](O)[C@@H](CO)O2)cc1Br,inactive,inactive,inactive,inactive,inactive,inactive,inactive,inactive,inactive,inactive,inactive,inactive,inactive,inactive,inactive,inactive,–,–,inactive,–
CCCCC(CC)CO (centres undefined),inactive,inactive,inactive,inactive,inactive,inactive,inactive,inactive,inactive,inactive,inactive,inactive,inactive,inactive,inactive,–,–,–,–,–
O=C(O)c1cc(C(=O)O)cc(S(=O)(=O)O)c1,inactive,inactive,inactive,inactive,inactive,inactive,inactive,inactive,inactive,inactive,inactive,inactive,inactive,inactive,inactive,–,–,–,inactive,–
CCC(O)OCCCOC (centres undefined),inactive,inactive,inactive,inactive,inactive,inactive,inactive,inactive,inactive,inactive,inactive,inactive,inactive,inactive,inactive,–,–,–,–,–
c1c[nH]cn1,inactive,inactive,inactive,inactive,inactive,inactive,inactive,inactive,inactive,inactive,inactive,inactive,inactive,inactive,inactive,inactive,inactive,inactive,–,–
ON=C1CCCCC1,inactive,inactive,inactive,inactive,inactive,inactive,inactive,inactive,inactive,inactive,inactive,inactive,inactive,inactive,inactive,–,–,–,–,–
C[C@H]1C[C@@H]2[C@H]([C@@H](O)C[C@@]3(C)[C@H]2CC[C@]3(O)C(=O)CO)[C@@]2(C)C=CC(=O)C=C12,inactive,inactive,inactive,inactive,inactive,inactive,inactive,inactive,inactive,inactive,inactive,inactive,inactive,inactive,–,–,–,–,inactive,–
O=C(O)[C@H](O)[C@@H](O)[C@H](O)[C@H](O)CO,inactive,inactive,inactive,inactive,inactive,inactive,inactive,inactive,inactive,inactive,inactive,inactive,inactive,inactive,inactive,–,–,–,inactive,–
O=C(O)c1ccc(C(=O)O)cc1,inactive,inactive,inactive,inactive,inactive,inactive,inactive,inactive,inactive,inactive,inactive,inactive,inactive,inactive,inactive,–,–,–,inactive,–
O=c1[nH]nnc2ccccc12,inactive,inactive,inactive,inactive,inactive,inactive,inactive,inactive,inactive,inactive,inactive,inactive,inactive,inactive,inactive,–,–,–,–,–
O=C(O)c1cc(O)c(O)c(O)c1,inactive and 55 µM (active),inactive,inactive,inactive,inactive,inactive,inactive and 49 µM (active),inactive,–,inactive,–,inactive,inactive,inactive,inactive,inactive,inactive,inactive,–,–
C=CCNC(N)=S,inactive,inactive,inactive,inactive,inactive,inactive,inactive,inactive,inactive,inactive,inactive,inactive,inactive,inactive,inactive,–,–,–,inactive,–
COS(C)(=O)=O,inactive,inactive,inactive,inactive,inactive,inactive,inactive,inactive,inactive,inactive,inactive,inactive,inactive,inactive,inactive,inactive,inactive,inactive,–,–
CN(C)CCC(c1ccccc1)c1ccccn1 (centres undefined),inactive,inactive,inactive,inactive,inactive,–,inactive,inactive,inactive,–,–,inactive,inactive,inactive,inactive,–,–,–,inactive,–

Compound,Potency [1],Potency [2],Potency [3],outcome [4],Potency [5],Potency (Aromatase (Homo sapiens)),Potency [6],Potency [7],outcome [8],outcome [9],outcome [10],outcome [11],outcome [12],outcome [13],Potency [14],Potency [15],Potency [16],Potency [17],Potency [18],Potency [19]
COCCCOc1ccnc(CS(=O)c2nc3ccccc3[nH]2)c1C (centres undefined),inactive,48.4 µM (active),inactive,inactive,inactive,inactive,inactive,9.44 µM (active) and 3.05 µM (active),–,–,–,inactive,inactive,inactive,inactive,–,–,–,6.09 µM (active),–
NNc1nncc2ccccc12,–,–,–,inactive,inactive,inactive,–,9.69 µM (active),inactive,–,–,inactive,inactive,inactive,inactive,–,–,–,–,–
C=C(C)C(=O)OCCOCCOCCOC(=O)C(=C)C,inactive,inactive,inactive,inactive,inactive,inactive,inactive,inactive,inactive,inactive,–,inactive,inactive,inactive,inactive,–,–,–,–,–
O=P(OC(CCl)CCl)(OC(CCl)CCl)OC(CCl)CCl,–,61.1 µM (active),inactive,inactive,inactive,–,inactive,inactive,inactive,inactive,–,inactive,inactive,inactive,inactive,inactive,inactive,inactive,inactive,54.9 µM [inhibitor] (active)
N[C@@H](Cc1cc(I)c(Oc2cc(I)c(O)c(I)c2)c(I)c1)C(=O)O,inactive,inactive,8.4 nM (active) and 10.9 nM (active),inactive,inactive,inactive,inactive,13.8 µM (active),inactive,inactive,–,inactive,inactive,inactive,inactive,–,–,–,inactive,–
COc1ccc(Cl)cc1C(=O)NCCc1ccc(S(=O)(=O)NC(=O)NC2CCCCC2)cc1,inactive,inactive,inactive,inactive,inactive,inactive,inactive,inactive,inactive,inactive,–,inactive,inactive,inactive,inactive,–,–,–,–,–
O=C(O)c1ccccc1C(c1ccc(O)cc1)c1ccc(O)cc1,inactive,inactive,inactive,–,inactive,inactive,inactive,inactive,inactive,inactive,inactive,–,inactive,inactive,inactive,inactive,inactive,inactive,–,–
CN(C)CCC(c1ccc(Cl)cc1)c1ccccn1 (centres undefined),24.4 µM (active) and 30.6 µM (active),48.7 µM (active) and 48.6 µM (active),inactive,inactive,inactive,–,–,inactive,inactive,–,–,inactive,inactive,inactive,inactive,–,–,–,–,–
CCCCC(CC)COC(=O)CS (centres undefined),inactive,inactive,inactive,inactive,inactive,–,–,–,inactive,–,–,inactive,inactive,inactive,inactive,–,–,–,inactive,–
Cc1cccc(O)c1,inactive,inactive,inactive,–,inactive,inactive,inactive,inactive,inactive,inactive,inactive,inactive,inactive,inactive,inactive,inactive,inactive,inactive,inactive,–
OCC(CO)(CBr)CBr,inactive,inactive,inactive,inactive,inactive,inactive,inactive,inactive,inactive,inactive,inactive,inactive,inactive,inactive,inactive,–,–,–,–,–
Nc1cc([N+](=O)[O-])ccc1O,30.6 µM (active) and 60.8 µM (active),inactive,inactive,inactive,54.5 µM (active),inactive,54.5 µM (active),–,–,inactive,inactive,inactive,inactive,inactive,inactive,–,–,–,–,–
Cc1cccnc1,inactive,inactive,inactive,–,inactive,inactive,inactive,inactive,inactive,inactive,inactive,inactive,inactive,inactive,inactive,–,–,–,inactive,–
CC1=C(C)S(=O)(=O)CCS1(=O)=O,inactive,–,inactive,inactive,inactive,inactive,inactive,inactive,inactive,–,–,inactive,inactive,inactive,inactive,inactive,inactive,inactive,1.09 µM (active),inactive
OCc1cccnc1,inactive,–,inactive,inactive,inactive,inactive,inactive,inactive,inactive,–,–,inactive,inactive,inactive,inactive,inactive,inactive,inactive,–,–
CCCCCCCCCCCCc1ccccc1,inactive,–,–,inactive,inactive,inactive,inactive,inactive,inactive,inactive,inactive,inactive,inactive,inactive,inactive,–,–,–,–,–
c1ccc2c(c1)ccc1ccccc12,inactive,–,inactive,inactive,inactive,inactive,inactive,inactive,inactive,inactive,inactive,inactive,inactive,inactive,inactive,inactive,inactive,inactive,inactive,inactive
